# In all, about 340,000 compounds went through this assay and about 12,000 (3.5%) were called active. Roughly 18% stayed inconclusive and do not appear here. For the sample, actives were picked, then their nearest neighbours and some compounds at random. Values without a mark were called inactive. Calls follow the shape of the dose curve; as a rule, active = well fitted inhibition curve with a large enough effect; inconclusive = small, poorly fitted or top-dose-only effect, or another doubt; inactive = no such curve, though single readings can be large or run the other way.
# Test: qHTS Assay for Inhibitors of Hepatitis C Virus (HCV)
# Settings: Huh7.5.1 HCVcc-Cre infection, luciferase reporter, 44 h; series mostly up to 41.8 µM; activity change, negative = inhibition: at the top concentration
# Outline: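 Cells seeded at 1,000/well and cultured 4 h, then compounds added followed by HCVcc-Cre virus (~0.5 moi). After 44 h further culture, luciferase substrate was added, plates held 15 min at room temperature, and luminescence read for 15 sec.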
# % is scaled to controls: 0 for no effect and ±100 for the full control effect; potency is read from the fitted curve at half-maximal effect.
SMILES,"activity change, negative = inhibition",Potency
O=C(NC(=O)c1ccccc1)NC(=O)c1ccccc1,10.5%,–
O=C(OCC(=O)N1CCCCC1)c1ccc(OC(F)(F)F)cc1,-0.311%,–
Cn1c(C(=O)NCCN2CCc3ccccc3C2)cc2c(=O)[nH]c3ccccc3c21,-20.8%,–
CCC1CCCCN1CCCNC(=O)Cn1nc(-c2ccccc2)ccc1=O (stereo not drawn),5.92%,–
Cc1cc(C)cc(OCC(=O)OCC(=O)NC2CCCC2)c1,21.1%,–
O=C(COC(=O)c1ccc(F)cc1)Nc1nc2ccc([N+](=O)[O-])cc2s1,-29.2%,–
CC1CN(C(=O)c2ccc([N+](=O)[O-])s2)CC(C)O1 (stereo not drawn),26.4%,–
COc1ccc(CNC(=O)C[C@H]2C[C@H](C(=O)N3CCOCC3)[C@@]3(C)c4[nH]c5cc(CCC(=O)N(C)C)ccc5c4CCN3C2=O)cc1OC,19.4%,–
O=C1NC(=O)C(CCc2ccccc2)(c2ccccc2)N1 (stereo not drawn),-0.263%,–
CCCCn1c(N)c(N(CC(C)C)C(=O)c2ccc(-n3c(C)ccc3C)cc2)c(=O)[nH]c1=O,-16.9%,–
Cc1ccc(SCC(=O)Nc2nncs2)cc1,-2.67%,–
CN(Cc1ccccc1)C(=O)COC(=O)/C=C/c1ccc2c(c1)OCO2,-6.21%,–
CCOc1ccc2ccccc2c1/C=N/NC(=O)c1c(C)cc(C)[nH]c1=O,-20.3%,–
N=C(N)SCc1cccc2ccccc12,–,6.31 µM (active)
CC1(C)C=Cc2c(ccc3c2OC[C@@H](c2ccc(O)cc2O)C3)O1,-7.33%,–
COc1ccc(S(=O)(=O)N2CCN(c3cnccn3)CC2)cc1,16.3%,–
COC(=O)CNc1nc(Cl)nc(N2CCC(C)CC2)n1,7.19%,–
CCOC(=O)c1c(NC(=O)C(C)Sc2c[nH]c3ccccc23)sc2c1CCC2 (stereo not drawn),–,11.2 µM (active)
COc1ccccc1/C=C/C(=O)NC(=S)N1CCOCC1,0.814%,–
CN(C(=O)c1cccc(NC(=O)Cc2ccc(NC(=O)C3CCCN(C(=O)C4CCCC4)C3)cc2)c1)C1CCC1 (stereo not drawn),-26.3% [at 8.37 µM],–
CCOC(=O)CNC(=O)CSc1nnc(COc2ccc(Cl)cc2)n1CC,15.3%,–
Cc1cc(C(=O)COc2ccc(Br)cc2F)c(C)n1C1CC1,–,22.4 µM (active)
Cc1ccc(-n2ncc3c(=O)n(-c4ccc(C)c(C)c4)c(-c4ccco4)nc32)cc1,–,3.98 µM (active)
COc1ccccc1N1CCN(C(=O)c2ccc(S(=O)(=O)N3CCCCC3)cc2)CC1,0.986%,–
CCc1ccc(C(=O)C(C)OC(=O)CN2C(=O)NC3(CCCC3)C2=O)cc1 (stereo not drawn),11.3%,–

SMILES,"activity change, negative = inhibition",Potency
O=C(CSc1nc2ccccc2c(=O)n1-c1ccccc1F)N1CCOCC1,9.53%,–
O=C1N[C@H](Cc2ccccc2)C(=O)N[C@H]1Cc1cn(S(=O)(=O)c2ccccc2)c2ccccc12,8.46%,–
CCOc1ccc(S(=O)(=O)Nc2ccc(C(=O)NCCCN3CCCC3=O)cc2)cc1,-0.358%,–
CC(=O)c1c(OCC(=O)N(C)C2CCCCC2)ccc2c(C)cc(=O)oc12,-5.03%,–
O=C(NC1CCCCCC1)C1CCN(C(=O)c2ccc(Cl)cc2)CC1,6.16%,–
Cc1cc(C(=O)Nc2ccc(C)c(S(=O)(=O)N3CCOCC3)c2)c2ccccc2n1,–,11.2 µM (active)
CCc1nn(CCCN2CCN(c3cccc(Cl)c3)CC2)c(=O)n1CCOc1ccccc1,–,10 µM (active)
O=c1c2ccccc2nc2n1C(CSCc1ccccc1)CS2 (stereo not drawn),–,14.1 µM (active)
Cc1cccc(N2CCN(C(=O)c3cnn4c(C(F)F)cc(-c5ccccc5)nc34)CC2)c1C,18.3%,–
Cc1cccc(CC2(O)C(=O)Nc3ccccc32)n1 (stereo not drawn),4.09%,–
CN(C)C(CNC(=O)Cc1ccc([N+](=O)[O-])cc1)c1ccccc1 (stereo not drawn),-24.7%,–
Cc1nn(-c2ccc(F)cc2)c(Cl)c1/C=C(/CCC(=O)O)c1nc2ccccc2s1,22.1%,–
CCOC(=O)c1c(NC(=S)NC)sc2c1CCCC2,-8.22%,–
COc1cc(C)ccc1OCC(=O)OCC(=O)c1ccc[nH]1,5.28%,–
O=c1c2ccccc2nc2n1C(CSc1ccc(Cl)cc1)CN2 (stereo not drawn),-18.2%,–
CC(C)N(C(=O)CSc1nnc(NC2CC2)s1)c1ccccc1,10.8%,–
CC(=O)c1c(C)[nH]c(C(=O)OCC(=O)Nc2cc(S(=O)(=O)N3CCCCC3)ccc2C)c1C,-17.6%,–
CCN1CCN(CCNC(=O)c2ccc3c(c2)NC(=O)/C(=C\c2ccc(OC)c(OC)c2)S3)CC1,–,31.6 µM (active)
COC(=O)c1ccc(NCC(=O)c2ccccc2)cc1,-4.54%,–
CSCCC(NC(=O)c1ccco1)C(=O)NCCc1ccc(F)cc1 (stereo not drawn),6%,–
Cc1cc(Nc2ccccc2)n(C(=O)c2ccc(N)cc2)n1,–,12.6 µM (active)
Clc1ccc(CN2CCN(/N=C/c3cccnc3)CC2)cc1,-3.56%,–
O=C(O)C1C2C=CC(O2)C1C(=O)Nc1ccccn1 (stereo not drawn),21%,–
Cc1cccc(NC(=O)c2ccc3c(=O)n(CC4CCCO4)c(=S)[nH]c3c2)c1 (stereo not drawn),–,11.2 µM (active)
Cc1ccc2nc(-c3ccncc3)cc(C(=O)Nc3ccc(OC(F)F)cc3)c2c1,–,8.91 µM (active)

SMILES,"activity change, negative = inhibition",Potency
O=C(CN1C(=O)NC2(CCCCCC2)C1=O)NCc1ccc(F)cc1,3.95%,–
O=C1NC(c2ccccc2)Cc2ccncc21 (stereo not drawn),-5.27%,–
CCOc1ccc(C(=O)NC2CCN(C(=O)Nc3ccccc3OC)CC2)cc1,0.244%,–
CC(=O)Nc1ccc(S(=O)(=O)N2CCN(c3ccc([N+](=O)[O-])c(NCCN4CCOCC4)c3)CC2)cc1,-11.2%,–
Cc1noc(C)c1C(=O)N1CCOCC1,-3.5%,–
Cc1ccc(S(=O)(=O)N2CCC(C(=O)N3CCCCCCC3)CC2)cc1,19.1%,–
O=C(Nc1ccc2nc3n(c(=O)c2c1)CCCC3)c1ccc(Cl)nc1,-17.7%,–
Cn1c(=O)cc(SCC(=O)N2CCCC2)c2cc(Cl)ccc21,–,10 µM (active)
O=C(/C=C/c1ccccc1[N+](=O)[O-])NCC1CCCO1 (stereo not drawn),11.4%,–
Cc1c(C(=O)Nc2cccc(S(=O)(=O)N3CCOCC3)c2)oc2ccccc12,–,14.1 µM (active)
Fc1ccc2[nH]c3c(N4CCN(Cc5ccc6c(c5)OCO6)CC4)ncnc3c2c1,–,2.51 µM (active)
Cc1ccc(NC(=O)c2cc3ccccc3o2)cc1,-10.5%,–
O=C(NNC(=O)C1CCN(c2ncccn2)CC1)c1ccccc1,10.3%,–
Cc1cccc2sc(N(CCCN(C)C)C(=O)CCS(=O)(=O)c3ccccc3)nc12,7.99%,–
CCOC(=O)c1[nH]c2c(c1-c1ccccc1)C(=O)CC(c1ccc(Cl)cc1)C2 (stereo not drawn),11.8%,–
COC(=O)c1ccc(CNC(=O)Cn2cc(C)c(=O)[nH]c2=O)cc1,9.79%,–
CCCC(CNC(=O)COC(=O)C1=NNC(=O)CC1)c1ccc(Cl)cc1Cl (stereo not drawn),2.1%,–
O=c1c2ccccc2ncn1CCc1ccncc1,-0.693%,–
COC(=O)c1sc(NC(=O)c2csc3c2CCCC3)nc1C,–,11.2 µM (active)
CCN(C(=O)CSc1ncnc2sccc12)c1c(N)n(Cc2ccccc2)c(=O)[nH]c1=O,5.2%,–
O=C(NCC(c1ccco1)N1CCc2ccccc2C1)c1ccccc1Cl (stereo not drawn),-11.9%,–
O=C(Nc1ccc(CSc2ccccc2)cc1)c1ccc(CN2CCOCC2)cc1,–,3.16 µM (active)
Cc1ccc(OCc2cc(C(=O)N(C)CCc3ccccc3)no2)cc1C,-9.29%,–
CCCCC(C(=O)OCC(=O)c1ccc(OC)cc1)N1C(=O)c2ccccc2C1=O (stereo not drawn),-29.6%,–
CCOC(=O)C1CCN(CC(=O)Nc2ccc(OC)c(S(=O)(=O)N3CCCCC3)c2)CC1,6.66%,–

SMILES,"activity change, negative = inhibition",Potency
CN(CC(=O)Nc1cccc(F)c1)CC(=O)Nc1cccc([N+](=O)[O-])c1,-21.1%,–
CC(=O)c1ccc(NC(=O)C(C)OC(=O)c2ccc(NS(=O)(=O)c3ccc4[nH]c(=O)[nH]c4c3)cc2)cc1 (stereo not drawn),-5.4%,–
COc1ccc(C(=O)NCC(=O)N/N=C/c2cccnc2)cc1,17.2%,–
O=C(CSc1ccccc1)Nc1cccc(S(=O)(=O)N2CCOCC2)c1,-12.6%,–
CCOc1ccccc1NC(=S)C(=C([O-])c1ccc2c(c1)OCCO2)[n+]1ccc(CC)cc1,6.44%,–
O=C(OCC(=O)N1CCc2ccccc21)C1CCCN1S(=O)(=O)c1ccc(Cl)cc1 (stereo not drawn),6.57%,–
S=C(NCC1CCCO1)N1CCN(c2ccc(Cl)c(Cl)c2)CC1 (stereo not drawn),–,10 µM (active)
O=C(Nc1ccccc1-c1ccccc1)c1cccs1,-24.9%,–
CN(C)CCCCCN(C)Cc1cc2ccccc2o1,–,3.16 µM (active)
Cc1ccc2nc(-c3ccccn3)cc(C(=O)Nc3ccc4c(c3)OCO4)c2c1,-30%,–
c1ccc(-c2c[nH]c(-c3ccccc3)c2)cc1,-6.21%,–
Cc1cc(Br)ccc1NC(=O)CN(C)C(=O)CN1C(=O)NC2(CCCC2)C1=O,-8.88%,–
COC(=O)[C@]1(C)N[C@H](c2ccc(-c3ccc(Cl)c(Cl)c3)cc2)[C@@H]2C(=O)N(C)C(=O)[C@@H]21,-8.54%,–
COC(=O)Cc1ccc(OCC(=O)NC2CCCC2)cc1,4.31%,–
COc1cc(C(=S)NCc2ccccc2)cc(Br)c1O,-13.2%,–
COc1ccc(C(=O)Nc2ccc(NC(=O)C(C)C)nc2)cc1,-18.4%,–
C=CCOc1cccc(C2C(C(=O)c3ccc(C)o3)=C(O)C(=O)N2CCCn2ccnc2)c1 (stereo not drawn),12.5%,–
CCc1c(Nc2ccccc2Cl)nc(N)[nH]c1=O,7.34%,–
CCOC(=O)C1(Cc2cccc(OC)c2)CCN(C(C)COC)CC1 (stereo not drawn),10.8%,–
NC(=O)NC(=O)C(OC(=O)CCNS(=O)(=O)c1ccccc1)c1ccccc1 (stereo not drawn),22.6%,–
COc1ccc(C2(C)ON(c3ccccc3C(F)(F)F)C2=O)cc1 (stereo not drawn),32.4%,–
Cc1nc2ccc(NC(=O)C3CCCCC3)cc2s1,15.5%,–
COc1ccccc1CCC(=O)NNC(=O)c1ccncc1,0.729%,–
